# Experimental data published in PubChem BioAssay (NCI).
# Where “and” joins values, the source holds several entries; their conditions need not be identical. Identical values can stand only once. This is part of a sample that, as a whole, favours compounds with a hit. Of some 79,000 tested, about 15% had one in any assay. Unmarked numbers belong to inactive results. Calls of active or inactive are those of the source. Cut-off read from the data, not from the text of the source: active = growth inhibition above about 70%; inactive = the rest.
# Key:
# [1] = NCI Yeast Anticancer Drug Screen. Data for the rad50 strain (AID 155);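 note: 0% = growth of vehicle-only cultures of the same strain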; details: S. cerevisiae rad50 strain growth inhibition; at 50.0 µM; hits give high values
# Summary of the method: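 Yeast carrying a defined DNA repair defect were exposed to test compounds, and growth was compared with vehicle-treated controls to give percent inhibition.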
# [2] = NCI Yeast Anticancer Drug Screen. Data for the mec2-1 strain (AID 157); details: S. cerevisiae mec2-1 strain, at 50.0 µM, hits give high values
# Summary of the method: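 Strain: mec2-1 (DNA repair/cell cycle alteration). Compound exposure, then growth measured; inhibition expressed relative to vehicle.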
# [3] = NCI Yeast Anticancer Drug Screen. Data for the sgs1 mgt1 strain (AID 161);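 note: 0% = growth of cultures given vehicle only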; details: S. cerevisiae sgs1 mgt1 strain, at 50.0 µM, hits give high values
# Summary of the method: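 Mutant yeast exposed to compound; growth scored against vehicle-only wells.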
# [4] = NCI Yeast Anticancer Drug Screen. Data for the cln2 rad14 strain (AID 165);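 note: 0% = growth equal to vehicle treated cultures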; details: S. cerevisiae cln2 rad14 strain, at 50.0 µM, hits give high values
# Summary of the method: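 Compounds are applied to the cln2 rad14 yeast strain, and growth is then compared with that of vehicle-treated cultures to give inhibition.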
# [5] = NCI Yeast Anticancer Drug Screen. Data for the bub3 strain (AID 167); details: S. cerevisiae bub3 mutant strain, at 50.0 µM, hits give high values
# Summary of the method: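 Compounds were applied to a genetically altered yeast strain carrying a cell-cycle control defect. Growth inhibition was scored against vehicle-treated controls.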
# [6] = NCI Yeast Anticancer Drug Screen. Data for the mlh1 rad18 strain (AID 175); details: S. cerevisiae mlh1 rad18 strain growth inhibition; at 50.0 µM; hits give high values
# Summary of the method: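 Read-out is yeast growth inhibition, calculated against vehicle-only controls. The compound was applied to a strain engineered with DNA damage repair alterations.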
Structure (SMILES),growth inhibition [1],growth inhibition [2],growth inhibition [3],growth inhibition [4],growth inhibition [5],growth inhibition [6]
BrC(Br)c1cccc(C(Br)Br)c1,55.7%,37.8%,27.1%,37.5%,64%,56.6%
c1cc2c(c(NC3=NCCO3)c1)CCCC2,3.4% and 5.65%,1.05% and -2.1%,-2.5% and 6.05%,-45.5% and 0.05%,-5.35% and 39.4%,-1.1% and -6.15%
COC(C(=O)C(O)C(C)O)C1Cc2cc3cc(OC4CC(OC(C)=O)C(OC5CC(O)C(OC)C(C)O5)C(C)O4)cc(O)c3c(O)c2C(=O)C1OC1CC(OC2CC(OC3CC(C)(O)C(OC(=O)C(C)C)C(C)O3)C(O)C(C)O2)C(O)C(C)O1 (configuration not stated),1.55% and 17.7%,-5.45% and 28.8%,-24.6% and 17.3%,52.5% and 58%,-19.4% and 35.5%,1.2% and 17.1%
CC[As](CC)SC(CC[C@@H](C)C1CC[C@@]2(C)C3=C(CC[C@]12C)[C@@]1(C)CC[C@H](O)C(C)(C)[C@@H]1CC3)C(C)C (some centres not stated),3.95%,17.6%,-8.15%,-21.1%,-1.55%,-25.6%
O=C([CH-]C(=O)C(F)(F)F)c1ccco1.O=C([CH-]C(=O)C(F)(F)F)c1ccco1.O=C([CH-]C(=O)C(F)(F)F)c1ccco1.[Ru+3],8.2%,-11%,-19.6%,-11.6%,1.95%,11.7%
COc1ccc2ccc3oc([N+](=O)[O-])cc3c2c1,14.8%,25.7%,-23.9%,-14%,-36%,-36%
CCO[C@@H]1c2cc3c(cc2[C@@H](c2cc(OC)c(O)c(OC)c2)[C@H]2C(=O)OC[C@@H]21)OCO3,88.1% (active),92.2% (active),89% (active),85.2% (active),88.5% (active),87.5% (active)
COC(CN1CCOCCOCCOCC1)CN1CCOCCOCCOCC1,-9.3%,-6.55%,-29.1%,15.4%,14.2%,-17.8%
CSCC(NP1(=O)SC(NN=C(C)C)=NC1(C)C)C(=O)O (configuration not stated),4.85%,-3.7%,-26.5%,20.3%,17.6%,-3.45%
CC(C)(C)OC(=O)NCC(=O)NC(CSC(c1ccccc1)c1ccccc1)C(=O)NCC(=O)O (configuration not stated),8.45%,7.3%,11%,-6.35%,-4.9%,15.1%
C/C=C/C=C\C=C/C(O)CC(OP(=O)(O)O)C(C)(O)/C=C/C1CC=CC(=O)O1 (configuration not stated),-9.75%,-52%,-20.4%,8.65%,-3.35%,-44.2%
CCC(=O)N(c1ccccc1)C(C)CN1CCC(O)(c2ccccc2)CC1 (configuration not stated),4.2%,-12.4%,5.9%,-37%,-10.4%,-8.15%
CCCOCC(O)C[As](=O)(O)c1cccc(Cl)c1 (configuration not stated),2.35%,3.55%,0.3%,-4.4%,10.2%,-5.55%
NC(Cc1cnc[nH]1)C(=O)NC(Cc1cnc[nH]1)C(=O)O (configuration not stated),-5.1%,9%,-1.5%,10.6%,4.45%,7.6%
CCOC(=O)C(Cc1ccc(N(CCCl)CCCl)cc1)NC(=O)CNC(C)=O (configuration not stated),2.4%,-7.85%,14.7%,1.45%,-10.4%,10.3%
CC(c1ccccc1)N1CCN(C(C)c2ccccc2)CC1 (configuration not stated),2.75%,-34.5%,-31.7%,26.4%,-30%,4.95%

Structure (SMILES),growth inhibition [1],growth inhibition [2],growth inhibition [3],growth inhibition [4],growth inhibition [5],growth inhibition [6]
CN(C)C(=S)Oc1c(Cl)cc(S(=O)(=O)F)cc1Cl,35.4%,12.9%,15.2%,19.6%,-6.5%,21.4%
ICCCI,0.6%,-29.8%,16.1%,3.8%,19%,3.2%
CCOC(=O)Oc1c(Cl)cc(S(=O)(=O)F)cc1Cl,99.6% (active),99.8% (active),99.6% (active),99.5% (active),99.7% (active),99.5% (active)
COP12(OC)NC(=O)OC1(C(F)(F)F)c1ccccc1O2 (configuration not stated),-14.9%,-4%,-23.9%,-5.15%,-28%,-39%
Nc1cccc2scnc12 (tested in a mixture with another compound),-13.9%,3.8%,29.7%,-7.85%,-10.3%,19.1%
CC(O)C[As](=O)(O)c1ccccc1Cl (configuration not stated),2.85%,25.5%,-17.3%,-2.55%,14.4%,-16.6%
Cc1ccc(S(=O)(=O)CC([Se]C#N)c2ccccc2)cc1 (configuration not stated),-21.1%,2.2%,-15.1%,-3.9%,-6.1%,1.45%
O=[N+]([O-])c1cc(Cl)ccc1O,0.2%,-5.65%,-6.5%,14.2%,-7.15%,3.75%
COP(=O)(OC)/C(C#N)=C/c1ccco1,-35.3%,-29.1%,-46.5%,-27.8%,-42.6%,-41.1%
CC(=O)C(C(C)=O)C(C)=O.CC(=O)C(C(C)=O)C(C)=O.CC(=O)C(C(C)=O)C(C)=O.[Cr],25.2%,2.8%,11.2%,7.25%,-3.6%,5.25%
[Cl][Co][Cl].[NH-]CC[NH-].[NH-]CC[NH-],19.2% and -9.85%,9.3% and 29.6%,25.2% and -4.55%,-9.95% and 9.2%,36.7% and 2.4%,37% and -23.4%
C[C@]12CC[C@H](O)C[C@H]1CC[C@@H]1[C@@H]2CC[C@]2(C)[C@@H](C3=CC(=O)OC3)CC[C@]12O,-3.9%,12.4%,5.55%,-56.4%,15.3%,8.4%
CC(NC1=NCCO1)c1ccccc1Cl (configuration not stated),-8.85%,-29%,5.45%,-27.9%,-12.9%,-48%
CC(C)C(=O)[O-].CC(C)C(=O)[O-].N.N.N.N.[Co+3].[O-][Cl+3]([O-])([O-])[O-],-17.1% and -29.1%,4% and 16.6%,-54% and -56.5%,9.9% and 23.4%,-6.75% and -12.6%,-11.2% and -8.35%
O=C1NC(=S)NC(=O)C1=Cc1cccc2cc3ccccc3cc12,97.7% (active),98.8% (active),98.5% (active),93.3% (active),98.1% (active),97% (active)
CCCCOP(=O)(OCCCC)Oc1cccc([N+](=O)[O-])c1,6.6%,46.1%,18.9%,28.2%,42.3%,14.5%
